Measurements as given in ChEMBL document CHEMBL3988442, “University of Dundee, Small-Polar-MMV Screening Library” (2021).
Where “and” joins values, the source holds several entries; their conditions need not be identical. Equal entries are not always repeated. Screen size: about 34,000 compounds; about 290 (0.85%) showed an effect of 50% or more. Only a selection was taken, and strong results are over-represented in it overall.

Tested on: Plasmodium falciparum
Assay: Plasmodium falciparum sporozoite viability assay
Type: functional, organism-based
Design: scale not given: in the data most compounds retested in dose-response had high values

| Structure (SMILES) | Percent Effect [%] | Percent Effect (10 mM as filed; unlikely as a test dose) |
| --- | --- | --- |
| Cc1cnn(CC2CCCN2C(=O)c2c(C)noc2C(C)C)c1 (configuration not stated) | 2.244 | – |
| CCN1CCCn2c(nc(CNC(=O)c3ccsc3)cc2=O)C1 | -13.03 | – |
| CC(C)(C)c1ncc(C(=O)NCCSc2ccccn2)c(O)n1 | – | 98% and 98.19% |
| CC(C)C(NC(=O)Nc1ccccn1)c1cccs1 (configuration not stated) | 14.64 | – |
| O=C(O)[C@@H]1CCN(C(=O)Cc2ccccn2)[C@@H]1c1ccc(F)cc1 | 2.558 | – |
| c1csc(-c2nc(CN3CCOC(Cn4cncn4)C3)co2)c1 (configuration not stated) | 15.52 | – |
| FC(F)(F)Oc1ccc(-c2noc([C@@H]3Cc4nc[nH]c4CN3)n2)cc1 | – | 93.02% and 93.75% |
| Cc1csc(NC(=O)[C@@H]2C[C@H]3[C@H](CCN3c3ncccn3)O2)n1.O=C(O)C(F)(F)F | 2.312 | – |
| CCc1nccn1C1CCCN(C(=O)CCOCC(F)(F)F)C1 (configuration not stated) | – | 0.2657% and 18.61% and -4.801% |
| COC(=O)CSCc1noc(-c2ccc(Cl)cc2)n1 | – | 72.7% and 74.65% |
| NC(=O)c1nc2c(s1)CCN(C(=O)Nc1ccccc1)CC2 | 13.34 | – |
| O=C(c1ccc(OCC2CC2)nc1)N1CCCC(n2cccn2)C1 (configuration not stated) | -19.18 | – |
| O=C(Nc1ccc(Cl)cc1)c1nn(C2CCS(=O)(=O)C2)c2c1CCCC2 (configuration not stated) | – | -17.96% and -20.43% |
| CC1CN(CC(=O)Nc2nccs2)CCN1Cc1nccn1C (configuration not stated) | -1.162 | – |
| Cn1cc(C(=O)N2CCN(Cc3ccccn3)CC2)ccc1=O | -3.259 | – |
| O[C@H]1CN(c2nc(-c3ccccc3)no2)C[C@@H]1N1CCOCC1 | – | -27.06% and -32.72% |
| Cn1ccc(C(=O)N2CCCC2c2[nH]ncc2C(N)=O)n1 (configuration not stated) | 3.652 | – |
| COc1ccc(C2CNCCN2C(=O)c2cccc3ncccc23)cc1 (configuration not stated) | 4.068 | – |
| CC(C(=O)N1CCOCC1)n1nc(-c2cccs2)cc(N)c1=O (configuration not stated) | -6.596 | – |
| O=C(O)CCNC(=O)N1CCc2c([nH]c3ccc(Cl)cc23)C1 | – | -34.22% and -28.29% |
| CC(C)Cc1nc(CO)n(-c2ccc3c(c2)OCCO3)n1 | – | 46.72% and 37.75% |
| Cc1nn(C)cc1C(=O)N1CCC(C(=O)c2nc3ccccc3s2)CC1 | 4.427 | – |
| CN(C)c1ccc(NC(=O)N2CCCCCC2c2ccncc2)cn1 (configuration not stated) | – | -8.99% and -20.34% and -20.82% |

| Structure (SMILES) | Percent Effect [%] | Percent Effect (10 mM as filed; unlikely as a test dose) |
| --- | --- | --- |
| COCC(=O)N1CCN(Cc2csc(-c3ncccn3)n2)CC1 | – | -31.63% and -33.22% and -17.89% |
| O=C(O)C(F)(F)F.O=c1ccc2c(n1CC1CC1)CCC(NCc1cccs1)C2 (configuration not stated) | 4.557 | – |
| Cc1ccnc(NC(=O)CCNC(=O)c2ccccc2Cl)c1 | – | 67.45% and 43.1% |
| CCC(O)CN1CCN(C(=O)c2sccc2OC)CC1 (configuration not stated) | 5.511 | – |
| Nc1nccnc1CC1CCCN(Cc2cccc3[nH]ccc23)C1 (configuration not stated) | 4.859 | – |
| O=C(Cn1cc(Cl)cn1)Nc1ccc2c(c1)OCCCO2 | – | -49.11% and -46.89% |
| COCC(=O)N1CCOC(c2ccc(N(C)C)cn2)C1 (configuration not stated) | -1.133 | – |
| CCCNC(=O)Cn1nc(C(C)C)c2cnn(C(C)(C)C)c2c1=O | -2.007 | – |
| CC(=O)N1CCC(c2ccnc(Nc3ccc(C)cn3)n2)C1 (configuration not stated) | – | -6.604% and -1.275% and 4.318% |
| Cc1cc(N2CCC3(CCCN(CCO)C3=O)C2)nc2cc(Cl)ccc12 (configuration not stated) | -0.3581 | – |
| CC(C)(C)n1ncc2c(=O)n(CC(=O)NCCc3ccccc3)cnc21 | – | -2.076% and -3.898% |
| Cc1ccc(CNC(=O)NC(C)Cn2cccn2)cn1 (configuration not stated) | 11.6 | – |
| Cl.c1cnc(N2CCCC(NCc3cccc4c3OCCO4)C2)nc1 (configuration not stated) | -3.04 | – |
| CCc1[nH]ncc1C(=O)N1CCCC(n2cncn2)C1 (configuration not stated) | -4.375 | – |
| CC(C)c1nc2cc(NC(=O)c3n[nH]c4c3CCC4)ccc2n1C | – | 73.89% and 87.21% |
| CSc1cc2c(cc1NC(=O)NCC1CCOC1)OCCO2 (configuration not stated) | – | 105.7% and 100.9% and 97.86% |
| CCCc1cc(NC(=O)c2cc(N3CCNC3=O)c(F)cc2F)n[nH]1 | -27.19 | – |
| O=C(O)C1CCN(c2ccc(Sc3ccc(Br)cc3)nn2)CC1 | – | -3.247% and -5.657% |
| CCCn1cc(C(=O)N2CCOC(c3nc(-c4cccs4)no3)C2)cn1 (configuration not stated) | – | 42.39% and 34.52% and 29.79% |
| CCn1cc(NC(=O)NCCN2CCCc3ccccc32)cn1 | -384.2 | – |
| CNC(=O)c1cn[nH]c1C1CCCN1C(=O)c1cccnc1 (configuration not stated) | 6.523 | – |
| CC(C)(C)c1cn2nc(N3CCOC(Cn4cncn4)C3)sc2n1 (configuration not stated) | 8.052 | – |
| Cc1nc(CN2CC(CCCc3ccccn3)(C(=O)N(C)C)C2)co1 | -0.6757 | – |

| Structure (SMILES) | Percent Effect [%] | Percent Effect (10 mM as filed; unlikely as a test dose) |
| --- | --- | --- |
| c1ccc(CCN2CCc3c(ncn3C3CC3)C2)nc1 | – | 67.57% and 58.81% |
| CC(C)(CO)Nc1ccc(-c2nc(-c3ccccc3F)no2)cn1 | – | 13.89% and 24.65% |
| CNc1cncc(C2CCCN2S(=O)(=O)c2ccccc2F)n1 (configuration not stated) | 7.397 | – |
| O=c1cc(N2CCNCC2)cnn1CCc1ccc(F)cc1 | – | -29.24% and -24.74% |
| O=C(O)c1cc(S(=O)(=O)Nc2ccc(F)c(Cl)c2)cc2c1OCCO2 | 12.45 | – |
| CN(C)S(=O)(=O)NCC1CCN(Cc2ccccc2F)CC1 | – | -11.15% and -13.88% |
| Cn1cnc2c1CCN(c1ccnc(-c3ccccc3)n1)C2 | – | 23.08% and 36.96% and 19.93% |
| CSc1ccccc1C(=O)Nc1ccc(OC2CCN(C)CC2)cc1 | – | 86.05% and 73.83% and 74.05% |
| O=C1CCCN1CC1CCCCN1C(=O)Nc1cccnc1 (configuration not stated) | 7.898 | – |
| c1ccc(-c2nccc(N3CCc4c(ncn4C4CC4)C3)n2)cc1 | – | 47.31% and 54.94% and 44.8% |
| NC(=O)CN1CCC2(CC1)CC(=O)c1ccc3ccccc3c1O2 | – | 14.56% and 23.77% and 28.36% |
| Cc1cc(C)n(CC2CCCN2CCS(C)(=O)=O)n1 (configuration not stated) | 6.268 | – |
| Cc1nnc2n1CCN(C(=O)c1cc(C)n(-c3ccccn3)c1C)C2 | – | -4.516% and -0.613% and 8.394% |
| COc1ccc(-n2ncc3c2NC(=O)CSC3C(C)C)cc1 (configuration not stated) | -10.71 | – |
| CCc1nc(CN2CCCN(Cc3cnn(C)c3)CC2)no1 | -9.563 | – |
| CCN1CC[C@@]2(C(=O)N3CCOCC3)CCN(C(=O)C(C)C)CC[C@@H]12.O=C(O)C(F)(F)F | 20.75 | – |
| Cn1c(C2CC2)nc2c1CCN(Cc1nc3ccccc3s1)C2 | – | 48.9% and 53.74% |
| Cc1nn(C)c(N2CCOCC2)c1CNCc1ccc(N(C)C)nc1 | – | 6.683% and 14.39% and 13.71% |
| CCOc1ccc(Cl)cc1CCNC(=O)Cn1nc(C)ccc1=O | -8.218 | – |
| COc1c(CNCc2ccc3c(c2)OCO3)c(C(C)C)nn1C | 7.092 | – |
| O=C(C1=CCCC1)N1C[C@@H]2COC[C@]2(COc2ncccc2F)C1.O=C(O)C(F)(F)F | 10.29 | – |
| COc1cccc(Nc2nc(-c3ccncc3)nc3c2CNCC3)c1.Cl | 6.202 | – |
| O=C(c1ccc(C2CCCO2)s1)N1CCS(=O)(=O)CC1 (configuration not stated) | – | 6.394% and 9.158% and -11.41% |

| Structure (SMILES) | Percent Effect [%] | Percent Effect (10 mM as filed; unlikely as a test dose) |
| --- | --- | --- |
| Cn1ccc(C(=O)NCc2cccc(CN3CCCC3)c2)cc1=O | 11.38 | – |
| CCN(CC)Cc1ccc(C(=O)N2CCCC2Cn2cccn2)o1 (configuration not stated) | -5.987 | – |
| Cc1nc(N2CCN(C(=O)c3ccccc3)CC2)c2cnn(C)c2n1 | -8.371 | – |
| CC/N=c1\nc(NCC)nc2n1C(O)(Nc1ccc(C)cc1C)CS2 (configuration not stated) | – | 76.89% and 79.52% |
| Cc1cc(C)n(CC2CCCCN2CCc2ccncc2)n1 (configuration not stated) | 5.224 | – |
| N#Cc1cccc(N2CC3(CCN(C(=O)c4ccncc4)C3)CC2=O)c1.O=C(O)C(F)(F)F (configuration not stated) | -19.71 | – |
| CN1CCn2nc(-c3nc4ccccc4n3C)cc2C1 | – | 21.76% and 43.98% |
| CCSCCNC(=O)c1cnc(-c2ccccc2)nc1O | 2.095 | – |
| COc1cc(NC(=O)c2ccc(CN3CC[C@H](O)C3)cc2)cc(OC)c1 | – | 90.3% and 82.4% |
| CCn1cc(NC(=O)NCC(c2ccc(OC)cc2)N(C)C)cn1 (configuration not stated) | – | 43.93% and 35.12% and 56.29% |
| Cc1n[nH]c(C)c1-c1cnc(CC2CCN(C)C2)cn1 (configuration not stated) | -7.497 | – |
| COc1cccc(CNC(=O)C(c2cccc(F)c2)N2CCOCC2)c1 (configuration not stated) | -3.044 | – |
| CN(C)c1ncc(-c2cccc(F)c2)c(C2CNCCO2)n1.Cl (configuration not stated) | 2.337 | – |
| Cc1nccn1C1CCCN(C(=O)c2ccc(-n3cccn3)nc2)C1 (configuration not stated) | -4.8 | – |
| Cc1nc(C)n(C2CCCN(C(=O)CCOC(C)C)C2)n1 (configuration not stated) | 5.53 | – |
| Cc1nc(-c2c(C)noc2C)cc(C2CCN(S(=O)(=O)N(C)C)CC2)n1 | 10.55 | – |
| Cc1cccc(CN2CCC(c3csc4nccn34)CC2)n1.O=CO | 3.885 | – |
| CCOc1cc(C)nc(N2CCN(C(=O)CN(C)C3CC3)CC2)n1 | 8.163 | – |
| COCCn1ccc2c(C(=O)Nc3nc4c(s3)CCC4)cccc21 | – | 69.11% and 95.7% and 86.17% |
| O=S(=O)(C1CC1)N1CCC2(COCc3cnc(-c4cccnc4)nc32)C1 (configuration not stated) | 9.968 | – |
| Cc1cc(C)n(C2CCN(Cc3nc4ccccc4n3C)CC2)n1 | 1.623 | – |
| CN1CCCC1c1ccnc(C(=O)N(C)C2CCCCC2)c1 (configuration not stated) | 7.615 | – |
| O=C(COCc1ccccc1Cl)N1CCN(c2ncccn2)CC1 | 3.259 | – |
